Hits are enriched below; roughly 1.6% of the tested compounds scored in any of these assays.
KCNQ2 inh: inhibitors of rat KCNQ2 potassium channel; O88943; CHO-K1 KCNQ2, FluxOR thallium flux, 20 min; active compounds read low; B-score at 10 µM; hit rate 1.1% among 310,000; AID 2156;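 active = fluorescence ratio B-score at most minus 3 library SDs, with starting brightness B-score within 2 library SDs, cut at about -5.5 in these data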
KCNQ2 pot: KCNQ2 (rat) channel potentiation; CHO-K1 KCNQ2, FluxOR thallium flux fluorescence; active compounds read high; B-score at 10 µM; hit rate 0.54% among 310,000;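 active = fluorescence ratio B-score at least 3 SD of library B-scores, with initial fluorescence B-score within 3 of them, cut at about 5.3 in these data; same plate scores as AID 2156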;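 note: B-score of peak minus minimum over baseline fluorescence ratio after K+ and Tl+ stimulus; positive B-score means potentiation of KCNQ2 with more thallium influx and brighter signal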
Starred values were filed as active, the others as inactive; i = inactive; x = no result given.

SMILES	KCNQ2 inh	KCNQ2 pot
O=C(NCC1OCCCN1S(=O)(=O)c1cc(F)ccc1F)C(=O)NC1CCCC1 (configuration not stated)	i	x
CCCCCCCCNc1nc(Cl)nc(NCc2ccco2)n1	i	0.34
COCCn1c(N)c(Sc2ccc(Cl)cc2)c(=O)[nH]c1=O	i	1.1
CCN1CCN(c2ccc(S(=O)(=O)N3CCCCC3)cc2NC(=O)c2cccc(C(F)(F)F)c2)CC1	i	x
Cc1cccc(-n2cc(-c3ccccc3)c3c(N4CCOCC4)ncnc32)c1	-6.7*	-6.7
Cc1ccccc1N=C1SCCN1C(=O)CN1C(=O)NC2(CCCC2)C1=O	i	x
O=C(Nc1ccc(N2CCOCC2)cc1)c1ccc(COc2ccccc2)cc1	i	0.24
Cc1ccccc1NC(=O)c1ccccc1NC(=O)CCC(=O)O	i	x
CCc1ccc(NC(=O)CCNS(=O)(=O)c2cccc3nsnc23)cc1	i	0.72
CCc1cccc(C)c1NC(=O)c1cccc(N(C)C)c1	-6.9*	-6.9
CCc1ccc2oc(C(=O)NCCc3ccc(S(N)(=O)=O)cc3)cc(=O)c2c1	i	x
Cc1cc2[nH]c(=O)c(=O)[nH]c2cc1S(=O)(=O)Nc1cccc(Cl)c1	i	x
CCN(C(=O)COC(=O)C1CCN(S(=O)(=O)c2ccc3c(c2)OCCO3)CC1)C1CCCCC1	i	x
O=C(c1cc(-c2ccccc2)nc2ccccc12)N1CCOCC1	i	x
CCOC(=O)c1c(CSc2ccccc2)n(C)c2cc(Br)c(O)c(CN(C)C)c12	i	x
c1cnc(SCCOc2cccc3ccccc23)nc1	i	x
Cc1c(N2C(=O)c3cccc4cccc(c34)C2=O)cnn1C	i	x
O=C(COC(=O)CCC(=O)c1cccs1)NCc1ccc(Cl)cc1	i	0.13
CC(Nc1ncnc2ccccc12)c1ccccc1 (configuration not stated)	i	2.4
O=C(Nc1ccccc1N1CCCCC1)C1CCN(S(=O)(=O)c2cccc(C(F)(F)F)c2)CC1	-6.9*	-6.9
CCOC(=O)C1(CCc2ccccc2)CCN(Cc2ccc(C(=O)OC)cc2)CC1	-5.7*	-5.7
Cc1ccc(CNC(=O)NC23CC4CC(CC(C4)C2)C3)cc1	i	11*
COc1ccccc1N1CCN(C(=O)C(C)N(c2ccc(C)cc2)S(C)(=O)=O)CC1 (configuration not stated)	i	x
CCOc1ccc(C(C)=O)cc1CSc1nc2nc(C)cc(C)n2n1	i	1.8
COc1cccc(NC(=O)c2ccc(NC(=O)C(C)(C)C)cc2)c1	i	1.2
SMILES	KCNQ2 inh	KCNQ2 pot
Cc1nccn1CCCNC(=O)CC1C(=O)NCCN1Cc1ccc(F)cc1Cl (configuration not stated)	i	1
CCN(CCn1cccn1)C(=O)c1ccc2nc(Cc3ccc(OC)cc3)oc2c1	i	x
CC(=O)CCSc1ncnc2sc(-c3ccccc3)cc12	i	x
Cc1ccc(-n2c(C)cc(C(=S)N3CCOCC3)c2C)cc1C	-7.4*	-7.4
Cc1cc(C(=O)N/N=C/C(Cl)=C/c2ccccc2)c(C)o1	i	x
Cc1csc(C(=O)NN)c1N(C)C	i	1
CCN1CCN(c2oc(COc3ccc(-c4ccccc4)cc3)nc2C#N)CC1	i	x
CCOc1ccc(OCC)c(NC(=O)CN2CCN(c3cc(C)ccc3C)CC2)c1	-5.6*	-5.6
N#Cc1cccnc1N1CCN(C(=O)COCC(=O)O)CC1	i	0.94
O=C(CCc1nc2ccccc2[nH]1)Nc1ccccc1F	i	6.6*
O=C(CCc1nnc(-c2ccsc2)o1)NCc1ccccc1OC(F)(F)F	-6.3*	-6.3
CCCN(CC(=O)Nc1ccc(F)c(F)c1F)C(=O)c1cc([N+](=O)[O-])ccc1N1CCOCC1	i	0.09
COc1ccc(-c2nc(CN(CC3CCC(=O)N3)C(C)C)c(C)o2)c(C)c1C (configuration not stated)	-6.7*	-6.7
OCC[C@@H]1C[C@@H](O)[C@H](O)[C@@]2(Cc3ccccc3O2)O1	i	x
Oc1ccc2ccccc2c1CNc1ccc(Br)cn1	-6.2*	-6.2
